Reference: PubChem BioAssay (NCI)
The panel holds about 79,000 compounds, 15% with a hit somewhere; the sample as a whole holds those more often. Active and inactive are the calls of the source. Rule as the data show it: active = growth inhibition above about 70%; inactive = the rest.

Key:
[1] = NCI Yeast Anticancer Drug Screen. Data for the rad52 strain (AID 147);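 also: 0% = growth of vehicle-treated control cultures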; conditions: S. cerevisiae rad52 mutant growth inhibition, active compounds read high
In short: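 Measured: yeast growth inhibition. System: strain with a defined DNA damage repair alteration. Reference: vehicle-treated control cultures.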

[2] = NCI Yeast Anticancer Drug Screen. Data for the wt1 strain (AID 149);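 also: 0% = growth of vehicle-treated wt1 cultures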; conditions: S. cerevisiae wt1 strain (SPY 50644) growth inhibition, active compounds read high
In short: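 Yeast wt1 strain exposed to compounds; growth inhibition measured relative to vehicle-treated controls.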

[3] = NCI Yeast Anticancer Drug Screen. Data for the rad50EPP+ strain (AID 151);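 also: 0% = growth of vehicle-treated control cultures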; conditions: S. cerevisiae rad50 mutant strain, active compounds read high
In short: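 One strain with a rad50 alteration (rad50EPP+) was compound-treated, its growth then compared to that of vehicle controls.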

[4] = NCI Yeast Anticancer Drug Screen. Data for the mgt1 strain (AID 153); conditions: S. cerevisiae mgt1 mutant growth inhibition, active compounds read high
In short: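 After exposure of the mgt1 yeast mutant to compound, growth was measured and reported as inhibition compared with vehicle controls.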

[5] = NCI Yeast Anticancer Drug Screen. Data for the rad50 strain (AID 155);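 also: 0% = growth of vehicle-only cultures of the same strain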; conditions: S. cerevisiae rad50 strain growth inhibition, active compounds read high
In short: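 Yeast carrying a defined DNA repair defect were exposed to test compounds, and growth was compared with vehicle-treated controls to give percent inhibition.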

[6] = NCI Yeast Anticancer Drug Screen. Data for the mec2-1 strain (AID 157); conditions: S. cerevisiae mec2-1 strain, active compounds read high
In short: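 Test agents were screened against the mec2-1 yeast strain, with defined DNA repair or cell cycle alteration. Growth was scored as inhibition against vehicle-only controls.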

[7] = NCI Yeast Anticancer Drug Screen. Data for the rad14 strain (AID 159);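 also: 0% = growth of vehicle-treated control cultures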; conditions: S. cerevisiae rad14 strain growth inhibition, active compounds read high
In short: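 Yeast cells carrying a defined DNA-repair defect were exposed to compounds, and growth inhibition was calculated relative to vehicle-treated control cultures.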

[8] = NCI Yeast Anticancer Drug Screen. Data for the sgs1 mgt1 strain (AID 161);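 also: 0% = growth of cultures given vehicle only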; conditions: S. cerevisiae sgs1 mgt1 strain, active compounds read high
In short: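 Read-out: growth inhibition vs vehicle controls. Cells: mutant yeast strain deficient in DNA damage repair.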

[9] = NCI Yeast Anticancer Drug Screen. Data for the CLN2oe strain (AID 163);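 also: 0% = growth of vehicle-only control cultures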; conditions: S. cerevisiae CLN2oe strain, active compounds read high
In short: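 Here, growth inhibition in a cell-cycle-altered yeast strain after compound exposure was quantified against vehicle control growth.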

[10] = NCI Yeast Anticancer Drug Screen. Data for the cln2 rad14 strain (AID 165);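 also: 0% = growth equal to vehicle treated cultures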; conditions: S. cerevisiae cln2 rad14 strain, active compounds read high
In short: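 Growth of compound-exposed yeast (cln2 rad14 genotype) measured and expressed as inhibition relative to vehicle.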

[11] = NCI Yeast Anticancer Drug Screen. Data for the bub3 strain (AID 167); conditions: S. cerevisiae bub3 mutant strain, active compounds read high
In short: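 Compounds were applied to a genetically altered yeast strain carrying a cell-cycle control defect. Growth inhibition was scored against vehicle-treated controls.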

[12] = NCI Yeast Anticancer Drug Screen. Data for the wt2 strain (AID 169);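 also: 0% = growth of vehicle-treated yeast cultures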; conditions: S. cerevisiae wt2 strain growth inhibition, active compounds read high
In short: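 Genetically defined yeast strains from a DNA-repair/cell-cycle panel were used. Compound-exposed yeast growth was measured, and the inhibition was calculated relative to vehicle treatment.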

[13] = NCI Yeast Anticancer Drug Screen. Data for the mlh1 strain (AID 171);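 also: 0% = growth of vehicle-treated control cultures of the same strain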; conditions: S. cerevisiae mlh1 strain growth inhibition, active compounds read high
In short: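 Here the genetically defined yeast mutant is grown with each compound, and the extent to which its growth falls below that of vehicle-exposed cells is reported.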

[14] = NCI Yeast Anticancer Drug Screen. Data for the sgs1 strain (AID 173);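 also: 0% = growth of vehicle-only control cultures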; conditions: S. cerevisiae sgs1 mutant, active compounds read high
In short: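 Relative growth inhibition, referenced to vehicle, was determined in a yeast strain with a defined alteration affecting DNA damage repair or cell cycle control after compound exposure.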

[15] = NCI Yeast Anticancer Drug Screen. Data for the mlh1 rad18 strain (AID 175); conditions: S. cerevisiae mlh1 rad18 strain growth inhibition, active compounds read high
In short: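 In this whole-cell yeast screen, a strain with altered DNA damage repair is challenged with compound, and its growth is measured against matched vehicle-treated controls.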

[16] = NCI Yeast Anticancer Drug Screen. Data for the rad18 strain (AID 177); conditions: S. cerevisiae rad18 mutant growth inhibition, active compounds read high
In short: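 Screen uses a yeast strain with a defined lesion in DNA damage repair; compound effect is read as loss of growth compared to untreated vehicle cultures.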

[17] = at 5.0 µM (retest, dose inferred, filed as 0.5)
[18] = at 50.0 µM (retest, dose inferred, filed as 5.0)

Measured: growth inhibition

O=C1C[C@H]2[C@H](c3ccc(Br)cc3)[C@H]3C(=O)c4ccccc4NC(=O)[C@@H]3[C@@]2(O)c2ccccc2N1
active: [5]; at 50.0 µM 96.8% | [6]; at 50.0 µM 97.8% | [8]; at 50.0 µM 96.4% | [10]; at 50.0 µM 97% | [11]; at 50.0 µM 72% | [15]; at 50.0 µM 97.8%
inactive: [1]; at 1.2 µM 5% | [1]; at 3.7 µM 7% | [1]; at 11.0 µM 8% | [1]; at 33.0 µM 38% | [1]; at 100.0 µM 33% | [2]; at 1.2 µM 6% | [2]; at 3.7 µM 10% | [2]; at 11.0 µM 11% | [2]; at 33.0 µM 14% | [2]; at 100.0 µM 16% | [3]; at 1.2 µM 0% | [3]; at 3.7 µM 2% | [3]; at 11.0 µM 3% | [3]; at 33.0 µM 3% | [3]; at 100.0 µM 3% | [4]; at 1.2 µM 5% | [4]; at 3.7 µM 11% | [4]; at 11.0 µM 12% | [4]; at 33.0 µM 45% | [4]; at 100.0 µM 36% | [5]; at 1.2 µM 3% | [5]; at 3.7 µM 6% | [5]; [17] -12% | [5]; at 11.0 µM 9% | [5]; at 33.0 µM 35% | [5]; [18] 14% | [5]; at 100.0 µM 35% | [6]; at 1.2 µM 9% | [6]; at 3.7 µM 11% | [6]; [17] 14% | [6]; at 11.0 µM 15% | [6]; at 33.0 µM 33% | [6]; [18] 19% | [6]; at 100.0 µM 33% | [7]; at 1.2 µM 6% | [7]; at 3.7 µM 9% | [7]; at 11.0 µM 16% | [7]; at 33.0 µM 32% | [7]; at 100.0 µM 27% | [8]; [17] -3% | [8]; [18] 2% | [9]; at 1.2 µM 9% | [9]; at 3.7 µM 16% | [9]; at 11.0 µM 16% | [9]; at 33.0 µM 38% | [9]; at 100.0 µM 38% | [10]; [17] -7% | [10]; [18] 27% | [11]; at 1.2 µM 3% | [11]; at 3.7 µM 7% | [11]; [17] 7% | [11]; at 11.0 µM 9% | [11]; at 33.0 µM 19% | [11]; [18] 56% | [11]; at 100.0 µM 23% | [12]; at 1.2 µM 6% | [12]; at 3.7 µM 11% | [12]; at 11.0 µM 15% | [12]; at 33.0 µM 28% | [12]; at 100.0 µM 30% | [13]; at 1.2 µM 6% | [13]; at 3.7 µM 12% | [13]; at 11.0 µM 14% | [13]; at 33.0 µM 32% | [13]; at 100.0 µM 29% | [14]; at 1.2 µM 8% | [14]; at 3.7 µM 17% | [14]; at 11.0 µM 26% | [14]; at 33.0 µM 44% | [14]; at 100.0 µM 39% | [15]; [17] 36% | [15]; [18] 54% | [16]; at 1.2 µM 6% | [16]; at 3.7 µM 16% | [16]; at 11.0 µM 29% | [16]; at 33.0 µM 52% | [16]; at 100.0 µM 46%

NCCOc1ccc(/C(=C(/Cl)c2ccccc2)c2ccccc2)cc1
active: [1]; at 33.0 µM 98% | [1]; at 100.0 µM 96% | [2]; at 33.0 µM 98% | [2]; at 100.0 µM 97% | [3]; at 33.0 µM 97% | [3]; at 100.0 µM 96% | [4]; at 33.0 µM 98% | [4]; at 100.0 µM 96% | [5]; at 33.0 µM 99% | [5]; [18] 98% | [5]; at 50.0 µM 85.5% | [5]; at 100.0 µM 96% | [6]; at 33.0 µM 98% | [6]; [18] 99% | [6]; at 50.0 µM 93.8% | [6]; at 100.0 µM 97% | [7]; at 11.0 µM 72% | [7]; at 33.0 µM 98% | [7]; at 100.0 µM 96% | [8]; [18] 98% | [8]; at 50.0 µM 92.7% | [9]; at 33.0 µM 98% | [9]; at 100.0 µM 96% | [10]; [18] 98% | [10]; at 50.0 µM 92.2% | [11]; at 33.0 µM 99% | [11]; [18] 98% | [11]; at 50.0 µM 91.8% | [11]; at 100.0 µM 96% | [12]; at 33.0 µM 98% | [12]; at 100.0 µM 97% | [13]; at 33.0 µM 99% | [13]; at 100.0 µM 97% | [14]; at 33.0 µM 99% | [14]; at 100.0 µM 97% | [15]; [18] 98% | [15]; at 50.0 µM 88.7% | [16]; at 33.0 µM 99% | [16]; at 100.0 µM 97%
inactive: [1]; at 1.2 µM -10% | [1]; at 3.7 µM -15% | [1]; at 11.0 µM 23% | [2]; at 1.2 µM 1% | [2]; at 3.7 µM -4% | [2]; at 11.0 µM 5% | [3]; at 1.2 µM 0% | [3]; at 3.7 µM 9% | [3]; at 11.0 µM 15% | [4]; at 1.2 µM -6% | [4]; at 3.7 µM -7% | [4]; at 11.0 µM 13% | [5]; at 1.2 µM -3% | [5]; at 3.7 µM 3% | [5]; [17] 17% | [5]; at 11.0 µM 39% | [6]; at 1.2 µM -5% | [6]; at 3.7 µM -17% | [6]; [17] 7% | [6]; at 11.0 µM 11% | [7]; at 1.2 µM -16% | [7]; at 3.7 µM -18% | [8]; [17] 7% | [9]; at 1.2 µM 18% | [9]; at 3.7 µM 12% | [9]; at 11.0 µM 36% | [10]; [17] 37% | [11]; at 1.2 µM 0% | [11]; at 3.7 µM -35% | [11]; [17] -11% | [11]; at 11.0 µM 14% | [12]; at 1.2 µM -4% | [12]; at 3.7 µM 0% | [12]; at 11.0 µM 2% | [13]; at 1.2 µM 18% | [13]; at 3.7 µM 10% | [13]; at 11.0 µM 34% | [14]; at 1.2 µM 26% | [14]; at 3.7 µM 23% | [14]; at 11.0 µM 55% | [15]; [17] -1% | [16]; at 1.2 µM 16% | [16]; at 3.7 µM 29% | [16]; at 11.0 µM 30%
